Reference: PubChem BioAssay (NCATS)
“And” between values parts separate entries of the source, which are not always exact repeats. Equal values may be shown once. The source made the active and inactive calls. Unless noted, calls come from the whole dose curve.

How the values were obtained:
[1] = Cell Viability - BJ (AID 421); conditions: BJ fibroblast viability, qHTS;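 note: potency is the fitted concentration of half-maximal effect; cells exposed to compound for 40 hours at 37 °C before readout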
Procedure, shortened: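 Cytotoxicity in human BJ foreskin fibroblasts is scored as loss of cellular ATP after a 40-hour exposure, measured by luciferase luminescence. Controls are DMSO and 100 uM tamoxifen.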

[2] = Cell Viability - NIH 3T3 (AID 541; active = well fitted curve in the direction sought with a large enough effect; inconclusive = small, poorly fitted or top-dose-only effect, or another doubt; inactive = no such curve, though single readings can be large; an effect the other way counts as inactive or inconclusive;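 note: cells exposed to compound for 40 hours; nearly all actives have a fitted effect of over 25% in size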; note: potency is the fitted concentration of half-maximal effect;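 for activity change, negative = cytotoxicity: plate controls were DMSO alone for no effect and tamoxifen positive control for full effect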); conditions: NIH 3T3 cell viability, qHTS; activity change, negative = cytotoxicity: at 92.2 µM (top of the series)
Procedure, shortened: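 Intracellular ATP (CellTiter-Glo luminescence, 20 min at room temperature) measured after 40 hr compound exposure at 37 °C of 1000 NIH 3T3 mouse fibroblasts/well in complete medium; AC50 derived by Hill-equation modelling of qHTS concentration-response curves.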

[3] = Cell Viability - SH-SY5Y (AID 544; active = well fitted curve in the direction sought with a large enough effect; inconclusive = small, poorly fitted or top-dose-only effect, or another doubt; inactive = no such curve, though single readings can be large; an effect the other way counts as inactive or inconclusive;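 note: cells exposed to compound for 40 hours; nearly all actives have a fitted effect of over 55% in size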; note: potency is the fitted concentration of half-maximal effect); conditions: SH-SY5Y neuroblastoma cell viability; viability change, negative = cytotoxic: at 92.2 µM (top of the series)
Procedure, shortened: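 Cytotoxicity measured via ATP-dependent luciferase luminescence (CellTiter-Glo) following 40 h, 37 °C exposure of 1500 SH-SY5Y cells per well. Concentration-response data were fitted with the standard Hill equation to give AC50.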

[4] = Cell Viability - LYMP2-005 (AID 967; active = well fitted curve in the direction sought with a large enough effect; inconclusive = small, poorly fitted or top-dose-only effect, or another doubt; inactive = no such curve, though single readings can be large; an effect the other way counts as inactive or inconclusive;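 note: cells exposed to compound for 24 h at 37 °C; plate controls were DMSO only for no effect and 92 µM tetraoctylammonium bromide control for full effect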); conditions: LYMP2-005 lymphoblastoid cell viability; series mostly up to 92.2 µM
Procedure, shortened: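 Acute cytotoxicity is scored as a concentration-dependent drop in intracellular ATP in human lymphoblastoid LYMP2-005 cells after 24 h compound treatment. ATP is quantified by luciferase luminescence, and AC50 is derived by Hill-equation modelling.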

[5] = target: Estrogen receptor (Homo sapiens) (UniProt P03372); experiment: qHTS assay for small molecule antagonists of estrogen receptor alpha signaling (AID 588513; active = well fitted curve in the direction sought with a large enough effect in the signal ratio, with a control signal flat, not every such curve was filed as active; inconclusive = small, poorly fitted or top-dose-only effect, or effect the other way, or a change in a side signal; inactive = no such curve, though single readings can be large or run the other way; the % refers to the signal ratio; note: potency is the fitted concentration of half-maximal effect); conditions: ER-alpha-UAS-bla HEK293, beta-lactamase ratio, antagonist mode; series mostly up to 76.9 µM
Procedure, shortened: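 Fluorescence from CCF4 substrate after 2 h at room temperature gave reporter activity; cells had been exposed to compound and 0.5nM 17-beta-estradiol for 18 h at 37 C. Hill-equation fitting yielded IC50 and maximal response.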

[6] = target: Bile acid receptor (Homo sapiens) (UniProt Q96RI1); experiment: qHTS assay for small molecule antagonists of farnesoid X receptor signaling (AID 588526); conditions: HEK293T FXR-UAS-bla, beta-lactamase ratio, antagonist mode; series mostly up to 76.7 µM; note: % is set by controls: 0 for no effect and ±100 for the full control effect
Procedure, shortened: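 Concentration-response titrations were fitted to the Hill equation for half-maximal inhibition and maximal response, with data normalised to 50 uM chenodeoxycholic acid and DMSO control wells. Cells: FXR-UAS-bla HEK293T, dialyzed FBS.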

[7] = target: Glucocorticoid receptor (Homo sapiens) (UniProt P04150); experiment: qHTS assay for small molecule agonists of glucocorticoid receptor signaling (AID 588532; active = well fitted curve in the direction sought with a large enough effect in the signal ratio, with a control signal flat; inconclusive = small, poorly fitted or top-dose-only effect, or a change in a side signal; inactive = no such curve, though single readings can be large or run the other way; the % refers to the signal ratio;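 note: 100% = dexamethasone at 0.1 µM and 0% = DMSO only wells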); conditions: HeLa MMTV-bla, beta-lactamase ratio, agonist, 18 h; stronger effect = higher value; percent of dexamethasone control, DMSO zero
Procedure, shortened: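 Stimulation of a glucocorticoid response element-driven beta-lactamase gene was measured in HeLa cells. Responses were scaled between DMSO basal and 0.1 uM dexamethasone, then fitted for half-maximal stimulation.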

[8] = target: Glucocorticoid receptor (Homo sapiens) (UniProt P04150); experiment: qHTS assay for small molecule antagonists of glucocorticoid receptor signaling (AID 588533; active = well fitted inhibition curve with a large enough effect in the signal ratio, with a control signal flat, not every such curve was filed as active; inconclusive = small, poorly fitted or top-dose-only effect, or effect the other way, or a change in a side signal; the % refers to the signal ratio;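 note: cells stimulated with 2 nM dexamethasone as agonist; % is set by controls: 0 for no effect and ±100 for the full control effect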); conditions: HeLa MMTV-bla, GRE beta-lactamase ratio, antagonist mode, 18 h; series mostly up to 76.8 µM
Procedure, shortened: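 Antagonist-mode qHTS: compound titrations added to GRE-bla HeLa cells, then dexamethasone 2 nM final; 18 h, 37 C. CCF4 FRET fluorescence normalized to dexamethasone and DMSO; IC50 from Hill fit.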

[9] = target: Peroxisome proliferator-activated receptor delta (Homo sapiens) (UniProt Q03181); experiment: qHTS assay for small molecule agonists of peroxisome proliferator-activated receptor delta signaling (AID 588534); conditions: HEK293T PPARdelta-UAS-bla, beta-lactamase ratio, 18 h; series mostly up to 76.7 µM;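 note: 0% = DMSO basal wells and 100% = positive control agonist at 10 µM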
Procedure, shortened: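 Agonist-mode beta-lactamase reporter readout (CCF4 dye, 2 h at RT) after 18 h at 37 °C exposure to a titration; Hill-equation fitting gave EC50 and maximal response.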

[10] = target: Peroxisome proliferator-activated receptor gamma (Homo sapiens) (UniProt P37231); experiment: qHTS assay for small molecule antagonists of peroxisome proliferator-activated receptor gamma signaling (AID 588537; active = well fitted inhibition curve with a large enough effect in the signal ratio, with a control signal flat, not every such curve was filed as active; inconclusive = small, poorly fitted or top-dose-only effect, or effect the other way, or a change in a side signal; the % refers to the signal ratio;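 note: reporter cells co-stimulated with 50 nM rosiglitazone agonist during compound treatment; % of control where 0% means no effect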); conditions: HEK293 PPARg-UAS-bla, beta-lactamase ratio, antagonist mode; series mostly up to 76.8 µM
Procedure, shortened: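 Compounds are tested as concentration series for inhibition of rosiglitazone-driven (50 nM) reporter expression in GeneBLAzer PPAR-gamma-UAS-bla HEK293 cells. After 16 h at 37 C, CCF4 substrate is added for 2 h at room temperature and blue/green fluorescence is measured.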

[11] = target: Retinoic acid receptor RXR-alpha (Homo sapiens) (UniProt P19793); experiment: qHTS assay for small molecule agonists of retinoid X receptor alpha signaling (AID 588544); conditions: HEK293T RXRa-UAS-bla, beta-lactamase reporter, 18 h; series mostly up to 76.7 µM;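 note: 0% = DMSO basal wells and 100% = reference agonist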
[12] = qHTS assay for small molecule agonists of the antioxidant response element (ARE) signaling pathway (AID 651741; active = well fitted activation curve with a large enough effect in the signal ratio; inconclusive = small, poorly fitted or top-dose-only effect, or effect the other way, or a change in a side signal; the % refers to the signal ratio; note: potency is the fitted concentration of half-maximal effect; for activation: % of control where 0% means no effect); conditions: HepG2 ARE-bla reporter, beta-lactamase FRET ratio, 16 h; series mostly up to 96 µM
Procedure, shortened: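 Reporter: beta-lactamase under ARE, stably in HepG2. Exposure: 16 h, 37 C, compounds delivered in DMSO by pin tool after 5 h cell preincubation. Readout: FRET substrate fluorescence after 2 h at RT.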

[13] = qHTS assay for small molecule activators of the p53 signaling pathway (AID 651743; active = well fitted activation curve with a large enough effect in the signal ratio, not every such curve was filed as active; inconclusive = small, poorly fitted or top-dose-only effect, or a change in a side signal; the % refers to the signal ratio; note: % of control where 0% means no effect); conditions: HCT-116 p53RE-bla, beta-lactamase FRET ratio, 16 h; activation: stronger effect = higher value
Procedure, shortened: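 Agonist-mode quantitative HTS in HCT-116 cells carrying a p53-response-element beta-lactamase reporter; 16 h compound treatment at 37 C, then FRET substrate loading for 2 h at room temperature and fluorescence read.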

[14] = qHTS assay for small molecule activators of the nuclear factor-kappa B (NF-kB) signaling pathway (AID 651749; active = well fitted activation curve with a large enough effect in the signal ratio; inconclusive = small, poorly fitted or top-dose-only effect, or a change in a side signal; the % refers to the signal ratio; note: % of control where 0% means no effect); conditions: NF-kB-bla ME-180 cells, beta-lactamase FRET ratio, 16 h; stronger effect = higher value
Procedure, shortened: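 Human ME-180 cervical cells with an NF-kB-bla construct; compounds added via 23 nL pin transfer, DMSO as vehicle; incubation 16 hr. Reporter activity measured by FRET disruption.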

[15] = qHTS assay for small molecule disruptors of the mitochondrial membrane potential - 1 hr assay (AID 651754); conditions: series mostly up to 92.2 µM; note: nearly all actives have a fitted effect of over 35% in size; note: potency is the fitted concentration of half-maximal effect
Procedure, shortened: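 Mitochondrial potential in living HepG2 cells after 1 hr compound treatment at 37C was read with Mito-MPS dye added for a further 30 min. Red aggregate and green monomer fluorescence were measured; loss of potential leaves dye as cytoplasmic monomers.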

[16] = qHTS assay for small molecule disruptors of the mitochondrial membrane potential - 5 hr assay (AID 651755); conditions: JC-1-type ratio dye; series mostly up to 92.2 µM; note: nearly all actives have a fitted effect of over 40% in size; note: potency is the fitted concentration of half-maximal effect
Procedure, shortened: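 Seed HepG2 overnight, add compound, incubate 5 hr at 37C and 5% CO2, stain 30 min with Mito-MPS, then measure monomer (490/535 nm) and aggregate (540/590 nm) fluorescence.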

[17] = Cellular Toxicity (caspase-3) Jurkat (AID 655; active = well fitted curve in the direction sought with a large enough effect; inconclusive = small, poorly fitted or top-dose-only effect, or another doubt; inactive = no such curve, though single readings can be large; an effect the other way counts as inactive or inconclusive;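 note: cells exposed to compound for 16 h at 37 °C before reading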); conditions: Jurkat caspase-3 activation, luminescence; caspase-3 activation: at 92.2 µM (top of the series), DMSO = 0%, tamoxifen = 100%
Procedure, shortened: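 5000 Jurkat cells/well; compound 16 hr, 37 °C; Caspase-Glo 3/7 added, 20 min RT; luminescence read. Norm: DMSO = 0%, tamoxifen 100 uM = 100%. AC50, Hill model.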

[18] = target: Estrogen receptor (Homo sapiens) (UniProt P03372); experiment: qHTS assay for small molecule agonists of estrogen receptor alpha signaling (AID 588514); conditions: ER-alpha-UAS-bla HEK293, beta-lactamase ratio, 18 h; series mostly up to 76.8 µM;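 note: 0% = vehicle only and 100% = reference agonist; nearly all actives have a fitted effect of over 70% in size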
Procedure, shortened: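 EC50 and efficacy came from Hill fits of beta-lactamase reporter signal (CCF4 dye, 2 h at room temperature) scaled between DMSO and 20 nM 17-beta-estradiol. Agonist mode: HEK293 ER-alpha-UAS-bla cells in charcoal/dextran-stripped serum medium, 18 h compound exposure at 37 C.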

[19] = qHTS assay for small molecule antagonists of peroxisome proliferator-activated receptor delta signaling (AID 588535; active = well fitted inhibition curve with a large enough effect in the signal ratio, with a control signal flat, not every such curve was filed as active; inconclusive = small, poorly fitted or top-dose-only effect, or effect the other way, or a change in a side signal; inactive = no such curve, though single readings can be large or run the other way; the % refers to the signal ratio;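 for max response: cells co-treated with a PPAR-delta agonist as stimulator during compound exposure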); conditions: HEK293T PPARd-UAS-bla, beta-lactamase FRET ratio, 18 h; 460 nm channel
Procedure, shortened: (§1)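 Inhibition of PPAR-delta response element-driven beta-lactamase expression is measured in HEK293T cells exposed to a compound titration series for 18 hrs at 37 C. Half-maximal inhibition comes from Hill equation fitting.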

[20] = target: Peroxisome proliferator-activated receptor delta (Homo sapiens) (UniProt Q03181); experiment: as above; conditions: HEK293T PPARd-UAS-bla, beta-lactamase FRET ratio, 18 h; series mostly up to 76.7 µM
Procedure, shortened: as §1

Sequence of Glucocorticoid receptor (Homo sapiens) (P04150 whole entry, looked up): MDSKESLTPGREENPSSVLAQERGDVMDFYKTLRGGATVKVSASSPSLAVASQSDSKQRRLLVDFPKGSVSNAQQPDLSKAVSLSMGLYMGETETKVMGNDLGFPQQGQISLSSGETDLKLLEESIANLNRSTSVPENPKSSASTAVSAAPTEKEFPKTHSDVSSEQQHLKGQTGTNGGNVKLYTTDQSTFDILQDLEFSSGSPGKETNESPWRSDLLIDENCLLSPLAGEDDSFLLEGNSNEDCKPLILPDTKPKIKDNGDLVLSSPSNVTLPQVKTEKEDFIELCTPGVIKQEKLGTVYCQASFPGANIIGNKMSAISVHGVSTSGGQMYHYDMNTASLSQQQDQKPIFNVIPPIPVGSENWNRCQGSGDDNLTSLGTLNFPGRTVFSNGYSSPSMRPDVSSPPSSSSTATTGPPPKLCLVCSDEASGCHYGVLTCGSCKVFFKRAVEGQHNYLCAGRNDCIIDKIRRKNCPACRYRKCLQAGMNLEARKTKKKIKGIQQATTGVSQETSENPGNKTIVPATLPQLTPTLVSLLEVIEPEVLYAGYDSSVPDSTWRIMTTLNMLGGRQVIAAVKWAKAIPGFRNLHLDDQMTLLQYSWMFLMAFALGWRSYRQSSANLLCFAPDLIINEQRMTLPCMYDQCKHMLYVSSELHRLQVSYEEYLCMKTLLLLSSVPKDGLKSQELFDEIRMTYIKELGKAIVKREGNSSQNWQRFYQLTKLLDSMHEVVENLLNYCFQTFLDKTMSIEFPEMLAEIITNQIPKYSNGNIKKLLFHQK
Sequence of Bile acid receptor (Homo sapiens) (Q96RI1 whole entry, looked up): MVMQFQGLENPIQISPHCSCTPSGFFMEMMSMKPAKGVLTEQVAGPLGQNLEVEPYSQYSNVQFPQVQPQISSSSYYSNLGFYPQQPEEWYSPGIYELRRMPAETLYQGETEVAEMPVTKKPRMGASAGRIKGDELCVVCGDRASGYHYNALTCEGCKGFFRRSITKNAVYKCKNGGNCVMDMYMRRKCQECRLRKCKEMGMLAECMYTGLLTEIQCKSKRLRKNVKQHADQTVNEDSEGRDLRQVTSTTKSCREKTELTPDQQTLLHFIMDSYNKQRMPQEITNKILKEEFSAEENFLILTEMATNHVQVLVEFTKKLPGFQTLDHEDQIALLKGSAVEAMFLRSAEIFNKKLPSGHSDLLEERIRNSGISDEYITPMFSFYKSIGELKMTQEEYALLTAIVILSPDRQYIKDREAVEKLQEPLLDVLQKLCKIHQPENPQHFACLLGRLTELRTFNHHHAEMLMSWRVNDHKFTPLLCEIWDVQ
Sequence of Retinoic acid receptor RXR-alpha (Homo sapiens) (P19793 whole entry, looked up): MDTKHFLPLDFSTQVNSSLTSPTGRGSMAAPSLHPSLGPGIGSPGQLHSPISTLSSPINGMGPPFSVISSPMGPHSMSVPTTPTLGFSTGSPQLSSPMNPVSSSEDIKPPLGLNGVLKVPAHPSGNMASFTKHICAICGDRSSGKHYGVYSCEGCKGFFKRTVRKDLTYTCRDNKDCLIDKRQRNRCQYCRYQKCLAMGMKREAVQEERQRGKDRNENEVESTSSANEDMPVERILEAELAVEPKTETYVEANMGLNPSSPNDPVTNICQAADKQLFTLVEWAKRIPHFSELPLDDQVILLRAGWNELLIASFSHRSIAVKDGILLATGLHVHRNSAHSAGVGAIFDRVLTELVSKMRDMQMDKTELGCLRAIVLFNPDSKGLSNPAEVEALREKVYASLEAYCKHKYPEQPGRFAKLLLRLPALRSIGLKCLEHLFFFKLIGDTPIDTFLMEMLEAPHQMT
Sequence of Estrogen receptor (Homo sapiens) (P03372 whole entry, looked up): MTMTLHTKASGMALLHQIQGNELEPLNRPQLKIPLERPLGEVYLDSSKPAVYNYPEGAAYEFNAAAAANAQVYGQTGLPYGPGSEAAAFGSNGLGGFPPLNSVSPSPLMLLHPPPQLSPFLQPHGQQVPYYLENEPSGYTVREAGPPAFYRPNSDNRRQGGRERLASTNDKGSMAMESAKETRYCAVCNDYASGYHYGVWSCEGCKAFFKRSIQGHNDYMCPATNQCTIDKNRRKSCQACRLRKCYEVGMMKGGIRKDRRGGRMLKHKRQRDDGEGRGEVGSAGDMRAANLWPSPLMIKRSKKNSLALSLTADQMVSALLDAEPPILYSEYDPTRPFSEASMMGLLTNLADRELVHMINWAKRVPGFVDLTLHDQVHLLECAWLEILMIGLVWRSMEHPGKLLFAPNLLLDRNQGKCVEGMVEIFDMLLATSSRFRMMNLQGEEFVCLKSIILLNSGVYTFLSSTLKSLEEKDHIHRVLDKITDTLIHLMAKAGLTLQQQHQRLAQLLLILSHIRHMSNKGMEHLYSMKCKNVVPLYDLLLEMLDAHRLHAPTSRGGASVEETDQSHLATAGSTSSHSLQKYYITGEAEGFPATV
Sequence of Peroxisome proliferator-activated receptor delta (Homo sapiens) (Q03181 whole entry, looked up): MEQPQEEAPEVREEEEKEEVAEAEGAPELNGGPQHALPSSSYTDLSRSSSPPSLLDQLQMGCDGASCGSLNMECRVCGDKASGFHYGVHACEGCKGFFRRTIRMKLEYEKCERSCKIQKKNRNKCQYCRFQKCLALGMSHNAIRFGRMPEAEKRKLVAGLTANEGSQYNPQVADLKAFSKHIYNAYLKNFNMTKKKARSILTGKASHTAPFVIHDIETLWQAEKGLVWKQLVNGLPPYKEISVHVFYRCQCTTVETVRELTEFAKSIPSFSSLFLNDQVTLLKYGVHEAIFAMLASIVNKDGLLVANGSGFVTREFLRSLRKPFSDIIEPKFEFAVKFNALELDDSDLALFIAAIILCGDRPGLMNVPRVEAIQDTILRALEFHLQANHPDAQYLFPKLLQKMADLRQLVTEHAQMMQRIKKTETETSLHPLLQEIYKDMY
Sequence of Peroxisome proliferator-activated receptor gamma (Homo sapiens) (P37231 whole entry, looked up): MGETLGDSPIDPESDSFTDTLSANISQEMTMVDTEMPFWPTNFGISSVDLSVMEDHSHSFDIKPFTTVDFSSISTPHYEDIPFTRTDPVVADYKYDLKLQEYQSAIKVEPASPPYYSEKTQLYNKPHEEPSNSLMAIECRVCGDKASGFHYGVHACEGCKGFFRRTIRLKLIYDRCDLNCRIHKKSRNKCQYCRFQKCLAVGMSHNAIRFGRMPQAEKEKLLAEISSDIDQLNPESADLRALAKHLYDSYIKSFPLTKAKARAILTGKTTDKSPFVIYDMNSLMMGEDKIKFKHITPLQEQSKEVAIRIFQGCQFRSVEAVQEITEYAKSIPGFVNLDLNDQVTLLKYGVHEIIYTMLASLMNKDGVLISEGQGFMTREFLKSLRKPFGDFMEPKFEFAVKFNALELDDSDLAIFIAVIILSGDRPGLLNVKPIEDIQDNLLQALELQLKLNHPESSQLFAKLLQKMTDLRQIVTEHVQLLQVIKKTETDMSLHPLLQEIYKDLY

Cc1ccc2c(c1N)C(=O)c1ccccc1C2=O
active: Potency [2] 25.1 µM | Potency [12] 21.1 µM and 17.2 µM | Potency [15] 2.66 µM | Potency [16] 2.66 µM
inactive: Potency [1] > 92 µM | Potency [3] | Potency [4] | Potency [5] | outcome [6] | activation [7] -11.3% and -4.68% | outcome [8] | outcome [9] | Potency [10] | outcome [11] | activation [13] 7.91% and 8.94% | activation [14] 0.359% and 2.04%

COP(=S)(OC)SCn1nnc2ccccc2c1=O
active: Potency [3] 15.8 µM | Potency [5] 31.6 µM [inconclusive]
inactive: Potency [1] > 92 µM | caspase-3 activation [17] -1.97% | Potency [18] | outcome [9] | activation [13] 1.84% and 3.37%

O=[N+]([O-])c1cc(Cl)c(Cl)c(Cl)c1
inactive: Potency [1] > 92 µM | Potency [5] | Potency [18] | outcome [6] | outcome [20] | outcome [11] | activation [13] -1.35% | activation [14] -1.89% | Potency [15]
30.2%: max response [19]
active: activity change, negative = cytotoxicity [2] -119%

CCCCCCCCCCCCCl
inactive: Potency [1] > 92 µM | Potency [3] | caspase-3 activation [17] 1.16% | Potency [4] | Potency [5] | Potency [18] | activation [7] 2.7% | outcome [8] | Potency [10] | outcome [11] | activation [13] -1.06% | Potency [15] | Potency [16]
10.4%: max response [19]

Cc1ccc(N)c(C)c1
14.7%: max response [19]
inactive: Potency [1] > 92 µM | Potency [2] | caspase-3 activation [17] 1.21% | Potency [4] | outcome [6] | activation [7] -0.661% | outcome [8] | outcome [20] | Potency [10] | outcome [11] | Potency [15] | Potency [16]

CCCC[N+](=O)[O-]
active: caspase-3 activation [17] 102%
inactive: Potency [1] > 92 µM | Potency [2] | Potency [3] | Potency [4] | Potency [5] | Potency [18] | outcome [6] | outcome [8] | outcome [11] | Potency [12] | activation [14] -0.304% | Potency [15] | Potency [16]

ClCCBr
-34.3%: max response [19]
inactive: Potency [1] > 92 µM | Potency [2] | Potency [3] | caspase-3 activation [17] 0.239% | Potency [5] | outcome [20] | Potency [10] | outcome [11] | Potency [12] | activation [13] 0.777% | activation [14] 0.431% | Potency [15] | Potency [16]

Cc1cc(N=Nc2ccccc2C)ccc1N
inactive: Potency [1] > 92 µM | caspase-3 activation [17] 2.76% | Potency [4] | outcome [6] | activation [7] -7.11% | outcome [9] | activation [14] -0.0756% and -0.721%
active: Potency [12] 1.88 µM and 4.86 µM
-21.5%: max response [19]
